Assay results reported in PubChem BioAssay AID1159580 (chemical genetic matrix, 2015).
About 2,000 (36%) of roughly 5,500 compounds were called active. Roughly 18% stayed inconclusive and do not appear here. Rule as the data show it: active = normalized growth mostly below about 0.91 (no sharp cut-off); inconclusive = no clear call, values can overlap the other calls; inactive = mostly above about 0.92. The list shows a part of the results.

Assay: chemical genetic growth profiling, strain panel (AID 1159580);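 also: tested at 20 µM; growth read once vehicle control cultures reached saturation at 30 °C; 1 = growth at the plate median or of vehicle wells; lower values mean less growth of the strain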
Conditions: growth OD

Measured: normalized growth

Fc1ccc([C@@H]2CCNC[C@H]2COc2ccc3c(c2)OCO3)cc1
inactive: S. cerevisiae deletion strains, locus YJR075W, strain HOC1, stronger effect = lower value 1.03 | S. cerevisiae deletion strains, locus YKL009W, strain mrt4, stronger effect = lower value 1.03 | S. cerevisiae deletion strains, locus YKL068W, stronger effect = lower value 1 | S. cerevisiae deletion strains, locus YKL085W, strain MDH1 (second series), stronger effect = lower value 0.991 | S. cerevisiae deletion strains, locus YKL085W, strain MDH1, stronger effect = lower value 0.991 | S. cerevisiae deletion strains, locus YKL160W, strain elf1, stronger effect = lower value 0.99 | S. cerevisiae deletion strains, locus YKL190W, strain CNB1, stronger effect = lower value 1.01 | S. cerevisiae deletion strains, locus YKR001C, strain vps1, stronger effect = lower value 1.02 | S. cerevisiae deletion strains, locus YKR026C, strain gcn3, stronger effect = lower value 1.01 | S. cerevisiae deletion strains, locus YKR091W, strain srl3, stronger effect = lower value 0.999 | S. cerevisiae deletion strains, locus YLL001W, strain dnm1, stronger effect = lower value 1 | S. cerevisiae deletion strains, locus YLL026W, stronger effect = lower value 0.998 | S. cerevisiae deletion strains, locus YLL041C, strain sdh2, stronger effect = lower value 1 | S. cerevisiae deletion strains, locus YLR027C, strain aat2, stronger effect = lower value 1 | S. cerevisiae deletion strains, locus YLR039C, strain RIC1, stronger effect = lower value 1.09 | S. cerevisiae deletion strains, locus YLR058C, strain SHM2, stronger effect = lower value 1.01 | S. cerevisiae deletion strains, locus YLR102C, strain apc9, stronger effect = lower value 1.02 | S. cerevisiae deletion strains, locus YLR113W, strain HOG1, stronger effect = lower value 0.995 | S. cerevisiae deletion strains, locus YLR221C, strain rsa3, stronger effect = lower value 1.01 | S. cerevisiae deletion strains, locus YLR258W, strain gsy2, stronger effect = lower value 1.01 | S. cerevisiae deletion strains, locus YLR262C, strain YPT6 (second series), stronger effect = lower value 1.08 | S. cerevisiae deletion strains, locus YLR262C, strain YPT6, stronger effect = lower value 1.09 | S. cerevisiae deletion strains, locus YLR268W, strain sec22, stronger effect = lower value 0.989 | S. cerevisiae deletion strains, locus YLR320W, strain mms22, stronger effect = lower value 0.984 | S. cerevisiae deletion strains, locus YLR330W, strain CHS5, stronger effect = lower value 1.01 | S. cerevisiae deletion strains, locus YLR342W, strain FKS1 (second series), stronger effect = lower value 1.06 | S. cerevisiae deletion strains, locus YLR342W, strain FKS1, stronger effect = lower value 0.996 | S. cerevisiae deletion strains, locus YLR357W, strain rsc2, stronger effect = lower value 0.998 | S. cerevisiae deletion strains, locus YLR370C, strain arc18, stronger effect = lower value 0.994 | S. cerevisiae deletion strains, locus YLR371W, strain rom2, stronger effect = lower value 1.01 | S. cerevisiae deletion strains, locus YLR384C, strain iki3, stronger effect = lower value 0.995 | S. cerevisiae deletion strains, locus YLR418C, strain cdc73, stronger effect = lower value 1.01 | S. cerevisiae deletion strains, locus YML016C, strain PPZ1, stronger effect = lower value 1.01 | S. cerevisiae deletion strains, locus YML032C, strain rad52, stronger effect = lower value 1.02 | S. cerevisiae deletion strains, locus YML120C, strain ndi1, stronger effect = lower value 0.991 | S. cerevisiae deletion strains, locus YML124C, strain tub3, stronger effect = lower value 1 | S. cerevisiae deletion strains, locus YMR058W, strain fet3, stronger effect = lower value 1 | S. cerevisiae deletion strains, locus YMR078C, strain ctf18, stronger effect = lower value 1.01 | S. cerevisiae deletion strains, locus YMR125W, strain sto1, stronger effect = lower value 0.999 | S. cerevisiae deletion strains, locus YMR129W, stronger effect = lower value 0.995 | S. cerevisiae deletion strains, locus YMR205C, strain PFK2, stronger effect = lower value 0.98 | S. cerevisiae deletion strains, locus YMR223W, strain ubp8, stronger effect = lower value 1.03 | S. cerevisiae deletion strains, locus YMR231W, strain pep5, stronger effect = lower value 1.01 | S. cerevisiae deletion strains, locus YMR263W, strain SAP30, stronger effect = lower value 1 | S. cerevisiae deletion strains, locus YMR307W, strain GAS1, stronger effect = lower value 1.13 | S. cerevisiae deletion strains, locus YNL067W, strain RPL9B, stronger effect = lower value 0.994 | S. cerevisiae deletion strains, locus YNL071W, strain lat1, stronger effect = lower value 1 | S. cerevisiae deletion strains, locus YNL128W, strain TEP1, stronger effect = lower value 1.02 | S. cerevisiae deletion strains, locus YNL153C, strain GIM3, stronger effect = lower value 0.979 | S. cerevisiae deletion strains, locus YNL183C, strain NPR1, stronger effect = lower value 1.01 | S. cerevisiae deletion strains, locus YNL209W, strain ssb2, stronger effect = lower value 1 | S. cerevisiae deletion strains, locus YNL233W, strain BNI4, stronger effect = lower value 1 | S. cerevisiae deletion strains, locus YNL248C, strain rpa49, stronger effect = lower value 1.02 | S. cerevisiae deletion strains, locus YNL250W, strain rad50, stronger effect = lower value 1 | S. cerevisiae deletion strains, locus YNL271C, strain bni1, stronger effect = lower value 1.02 | S. cerevisiae deletion strains, locus YNL298W, strain CLA4, stronger effect = lower value 1.01 | S. cerevisiae deletion strains, locus YNL307C, strain MCK1, stronger effect = lower value 1.03 | S. cerevisiae deletion strains, locus YNL322C, strain KRE1 (second series), stronger effect = lower value 1.01 | S. cerevisiae deletion strains, locus YNL322C, strain KRE1, stronger effect = lower value 1.01 | S. cerevisiae deletion strains, locus YNR049C, strain mso1, stronger effect = lower value 1 | S. cerevisiae deletion strains, locus YNR052C, strain pop2, stronger effect = lower value 1.02 | S. cerevisiae deletion strains, locus YOL006C, strain TOP1, stronger effect = lower value 1.06 | S. cerevisiae deletion strains, locus YOL012C, strain htz1 1.14 | S. cerevisiae deletion strains, locus YOL147C, strain pex11, stronger effect = lower value 1 | S. cerevisiae deletion strains, locus YOR001W, strain rrp6, stronger effect = lower value 0.983 | S. cerevisiae deletion strains, locus YOR061W, strain CKA2, stronger effect = lower value 1.01 | S. cerevisiae deletion strains, locus YOR069W, strain VPS5, stronger effect = lower value 1.01 | S. cerevisiae deletion strains, locus YOR070C, strain gyp1, stronger effect = lower value 1 | S. cerevisiae deletion strains, locus YOR080W, strain dia2, stronger effect = lower value 1 | S. cerevisiae deletion strains, locus YOR083W, strain WHI5, stronger effect = lower value 1.01 | S. cerevisiae deletion strains, locus YOR106W, strain vam3, stronger effect = lower value 1 | S. cerevisiae deletion strains, locus YOR136W, strain idh2, stronger effect = lower value 1.01 | S. cerevisiae deletion strains, locus YOR144C, strain elg1, stronger effect = lower value 1 | S. cerevisiae deletion strains, locus YOR184W, strain ser1, stronger effect = lower value 1.05 | S. cerevisiae deletion strains, locus YOR231W, strain MKK1, stronger effect = lower value 1.03 | S. cerevisiae deletion strains, locus YOR265W, strain rbl2, stronger effect = lower value 0.996 | S. cerevisiae deletion strains, locus YOR270C, strain vph1, stronger effect = lower value 0.905 | S. cerevisiae deletion strains, locus YOR290C, strain snf2, stronger effect = lower value 1.03 | S. cerevisiae deletion strains, locus YOR316C, strain cot1, stronger effect = lower value 1 | S. cerevisiae deletion strains, locus YPL051W, strain arl3, stronger effect = lower value 1 | S. cerevisiae deletion strains, locus YPL055C, strain LGE1, stronger effect = lower value 1.01 | S. cerevisiae deletion strains, locus YPL078C, strain atp4, stronger effect = lower value 1.01 | S. cerevisiae deletion strains, locus YPL106C, strain sse1, stronger effect = lower value 1.03 | S. cerevisiae deletion strains, locus YPL240C, strain hsp82, stronger effect = lower value 1.02 | S. cerevisiae deletion strains, locus YPL241C, strain CIN2, stronger effect = lower value 1.01 | S. cerevisiae deletion strains, locus YPL256C, strain CLN2, stronger effect = lower value 1.04 | S. cerevisiae deletion strains, locus YPR119W, strain clb2, stronger effect = lower value 1.01 | S. cerevisiae deletion strains, locus YPR141C, strain kar3, stronger effect = lower value 1 | S. cerevisiae deletion strains, locus YPR163C, strain tif3, stronger effect = lower value 1 | S. cerevisiae deletion strains, locus YPR167C, strain met16, stronger effect = lower value 1.01 | S. cerevisiae deletion strains, strain wtn01, stronger effect = lower value 0.998 | S. cerevisiae strains, strain wild type, stronger effect = lower value 1.02
